Hits are enriched below; roughly 2.6% of the tested compounds scored in any of these assays.
TLR9-MyD88 inh – inhibitors of human TLR9-MyD88 binding. Q9NR96+Q99836. AID 504734. inhibition, % at 4.98 µM. CHO BLA complementation TLR9-MyD88, CCF4 FRET ratio. 340,000 tested, 0.21% active;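 active means inhibition above the mean over all tested compounds plus 3 SD, cut at about 21% in these data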;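 further: 0% = DMSO only wells and 100% = clavulanate BLA inhibitor control wells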
Target sequence (Q99836 whole entry, looked up): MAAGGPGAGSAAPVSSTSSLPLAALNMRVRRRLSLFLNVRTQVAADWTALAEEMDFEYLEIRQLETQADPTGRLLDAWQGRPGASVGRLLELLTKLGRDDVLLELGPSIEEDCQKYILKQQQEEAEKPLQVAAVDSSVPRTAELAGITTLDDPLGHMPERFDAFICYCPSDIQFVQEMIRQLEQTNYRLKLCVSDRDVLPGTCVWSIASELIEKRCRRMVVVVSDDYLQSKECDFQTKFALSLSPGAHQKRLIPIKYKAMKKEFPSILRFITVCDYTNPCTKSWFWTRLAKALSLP
Target sequence (Q9NR96 whole entry, looked up): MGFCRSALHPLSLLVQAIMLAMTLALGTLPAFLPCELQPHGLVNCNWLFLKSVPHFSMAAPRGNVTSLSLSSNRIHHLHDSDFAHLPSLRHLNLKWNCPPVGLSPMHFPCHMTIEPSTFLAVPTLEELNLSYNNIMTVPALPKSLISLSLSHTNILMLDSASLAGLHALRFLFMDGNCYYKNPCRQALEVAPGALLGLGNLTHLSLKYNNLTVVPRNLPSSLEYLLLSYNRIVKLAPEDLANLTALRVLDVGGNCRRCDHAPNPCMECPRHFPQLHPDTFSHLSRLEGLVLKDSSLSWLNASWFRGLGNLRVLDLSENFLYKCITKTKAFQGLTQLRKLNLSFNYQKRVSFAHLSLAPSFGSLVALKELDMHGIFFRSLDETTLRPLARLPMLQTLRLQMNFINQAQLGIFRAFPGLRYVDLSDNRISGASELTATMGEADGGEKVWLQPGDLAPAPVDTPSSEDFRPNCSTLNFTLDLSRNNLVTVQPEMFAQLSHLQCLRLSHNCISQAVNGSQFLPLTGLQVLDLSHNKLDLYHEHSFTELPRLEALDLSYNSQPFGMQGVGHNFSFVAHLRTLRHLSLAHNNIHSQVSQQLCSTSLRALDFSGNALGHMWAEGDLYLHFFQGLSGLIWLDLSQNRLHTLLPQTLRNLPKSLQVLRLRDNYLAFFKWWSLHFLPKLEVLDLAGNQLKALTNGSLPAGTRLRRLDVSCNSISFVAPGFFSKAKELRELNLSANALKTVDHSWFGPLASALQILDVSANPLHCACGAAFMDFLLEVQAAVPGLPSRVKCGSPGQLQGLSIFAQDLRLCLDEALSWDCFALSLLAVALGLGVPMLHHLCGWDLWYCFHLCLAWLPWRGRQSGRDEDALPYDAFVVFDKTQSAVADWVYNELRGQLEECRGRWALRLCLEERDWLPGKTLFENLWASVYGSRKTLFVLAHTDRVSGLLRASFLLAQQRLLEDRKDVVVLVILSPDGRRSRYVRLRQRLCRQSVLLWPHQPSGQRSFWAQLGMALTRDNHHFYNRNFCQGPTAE
PRMT1 inh – blocks human protein arginine methyltransferase 1; Q99873; 370,000 tested, 1.3% active; AID 652257; inhibition, % at 2.79 µM; recombinant PRMT1, activity-based probe fluorescence polarization;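 active means inhibition above about 21% made by adding two undisclosed values, limit read from the data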
Exocytosis inh – blocks lytic granule exocytosis; AID 651702; 360,000 tested, 0.66% active; TALL-104 LAMP-1 surface exposure, flow cytometry; cells stimulated with thapsigargin and PMA; inhibition, % at 10 µM;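 active means inhibition above about 55%, limit read from the data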
ABHD5 PLIN5 PPI – blocks binding of human ABHD5 to perilipin-5; AID 602281; Split G. princeps luciferase complementation, luminescence, 4 h; 360,000 tested, 0.78% active; inhibition, % at 4 µM;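 active means inhibition above the mean inhibition across every tested compound plus 3 SD, cut at about 22% in these data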;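 further: 0% = DMSO only wells and the 100% control is not disclosed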
TLR4-MyD88 BLA – inhibitors of human TLR4-MyD88 binding; inhibition, % at 8.4 µM; 200,000 tested, 0.18% active; HeLa CL3-4 TLR4/MyD88 BLA complementation, FRET ratio; AID 861; in the data active means inhibition above about 25%;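 further: 0% = vehicle and 100% = reference inhibitor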
NOD2-RIPK2 inh – inhibitors of human NOD2-RIPK2 interaction. 360,000 tested, 0.38% active. CHO BLA complementation NOD2-RIPK2, CCF4 ratio. inhibition, % at 4.98 µM; in the data active means inhibition above about 21%;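 further: 0% = vehicle only and 100% = reference blocker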
PRMT1 inh conf – PRMT1 (human) inhibition, FP confirmation; shares compounds with PRMT1 inh; recombinant His-PRMT1, activity-based probe fluorescence polarization; inhibition, % at 2.79 µM; 3,300 tested, 42% active;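 active means mean inhibition across replicates above the hit cutoff derived for the earlier primary screen, cut at about 22% in these data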
An asterisk follows results filed as active; · = no result shown.

SMILES	TLR9-MyD88 inh	PRMT1 inh	Exocytosis inh	ABHD5 PLIN5 PPI	TLR4-MyD88 BLA	NOD2-RIPK2 inh	PRMT1 inh conf
Oc1ccc(N2CCN(Cc3ccc(OCCCN4CCCCC4)cc3)CC2)cc1	-5.2	27.5*	7.1	6.8	-8.8	1.4	1.2
Oc1ccc(Cl)cc1C=Nc1ccc2c3c(cccc13)CC2	-3.1	39.2*	-1.9	0.1	-8.1	11.5	13.2
O=C(O)CN1C(=O)C2C3CC(C2C1=O)C1C(c2ccc(F)cc2)c2sc(=O)[nH]c2SC31 (stereo not given)	-3.2	36.7*	1.6	-12.7	14.2	1.7	22.0*
O=C(CNC(=O)c1cccs1)OCC(=O)c1ccc([N+](=O)[O-])cc1	-5.7	60.5*	-4.7	-8.3	2.7	-7.6	50.6*
Cc1ccc(Cc2c(-c3ccc(C)cc3)nc3ccc(Br)cn23)cc1	-8.9	-0.1	9.5	-9.7	·	5.1	·
CCN(CC)c1nc(-c2ccccc2)nc2ccccc12	-3.8	-0.5	-6.0	-6.2	·	3.1	·
CCOC(=O)Cc1c(C)c2ccc(N(CC)CC)cc2oc1=O	-8.2	2.1	0.0	-2.9	-1.9	11.3	·
COc1ccc(C(C[N+](=O)[O-])c2c(C)cc3ccccn23)cc1 (stereo not given)	6.4	1.1	2.0	15.2	-7.9	-9.3	·
CC(=O)CSc1nc2c(c(=O)[nH]c(=O)n2C)n1Cc1cccc(Br)c1	6.3	36.3*	21.8	3.1	·	2.0	13.5
N#CCC(=O)N/N=C/c1cn(Cc2ccccc2C#N)c2ccccc12	1.6	4.0	-9.5	-7.9	·	-6.0	·
O=c1oc2c3c4c(cc2c(C(F)(F)F)c1CCN1CCOCC1)CCCN4CCC3	14.6	53.1*	-1.2	1.9	8.2	19.4	24.2*
Cc1ccc(-c2c3c(nc4sc(C(N)=O)c(N)c24)CCCC3)o1	5.1	32.2*	8.9	7.2	-12.0	12.2	2.9
COc1ccc(/C=N/Nc2ccccc2C(=O)O)cc1Cn1cc([N+](=O)[O-])cn1	0.1	5.6	-4.7	1.6	·	1.7	·
CCc1c(O)nc(SCC(=O)Nc2nc3ccccc3s2)n(C2CCCCC2)c1=O	-9.0	45.3*	3.9	-7.3	·	-1.3	49.8*
O=S1(=O)CC(N2CC=CC2)CN1Cc1cn(Cc2ccccc2)nn1 (stereo not given)	·	-0.2	10.0	3.4	·	-2.2	·
C/C(=N\Nc1ccc(Cl)c(C(=O)O)c1)c1ccccn1	-5.8	3.2	-7.4	-2.5	·	-5.4	·
O=C(CCN1C(=O)S/C(=C\C=C\c2ccccc2)C1=O)Nc1ccc(O)cc1	-8.4	1.8	-7.2	17.4	·	14.0	·
CCc1cccc(C)c1NC(=O)CN1C(=O)NC(CCc2ccccc2)C1=O (stereo not given)	3.8	1.5	-0.2	3.4	·	-10.6	·
COc1cc2c(cc1OC)CN(C1CC(=O)N(c3c(C)cccc3C)C1=O)CC2 (stereo not given)	-2.0	31.6*	9.0	-1.7	2.1	-2.9	1.3
O=c1c([N+](=O)[O-])c(O)c2ccccc2n1Cc1ccccc1	-12.2	28.9*	2.7	-11.4	·	1.9	6.5
COC(=O)C1=C(C)N(Cc2ccccc2C(F)(F)F)C(=NCc2cc(OC)c(OC)c(OC)c2)NC1c1cccc(Cl)c1 (stereo not given)	·	-4.8	·	·	·	·	·
COC(=O)c1cc(-c2cccc(C(C)C)c2)c(=O)n2c1CCC2	·	-7.0	·	·	·	·	·
Cc1ccc(-c2cc(-c3ccc(C)o3)nc(N)c2C#N)cc1	2.6	57.6*	3.1	10.4	-8.8	-7.5	78.9*
CCOC(=O)[C@@]12CCCC3=C1N(CCC3)C(=O)[C@H]2CC(=O)N1CCCCC1	·	-2.2	·	·	·	·	·
COc1ccc(-n2c(COc3ccc(Cl)cc3Cl)n[nH]c2=S)cc1	12.1	27.3*	-0.5	-15.5	·	-8.9	9.0
SMILES	TLR9-MyD88 inh	PRMT1 inh	Exocytosis inh	ABHD5 PLIN5 PPI	TLR4-MyD88 BLA	NOD2-RIPK2 inh	PRMT1 inh conf
CCOC(=O)C1CCCN(S(=O)(=O)c2ccc3c(c2)NC(=O)CO3)C1 (stereo not given)	-10.2	4.8	4.6	9.1	·	-5.8	·
N#CC1=C(N)n2c(s/c(=C\c3ccco3)c2=O)=C(C#N)C1c1ccco1 (stereo not given)	-12.8	41.0*	2.0	23.0*	5.6	-1.5	17.4
CCN1C(=O)/C(=C\C(=O)c2cccs2)c2cc(Br)ccc21	10.7	1.4	46.7	6.4	5.9	-2.6	·
Cc1snc2sc(C(=O)c3ccc(Br)cc3)c(N)c12	0.6	3.1	-5.5	-2.7	19.2	5.2	·
CC(=O)Nc1nc2ncccn2c1-c1ccccc1	·	-5.9	·	·	·	·	·
COC(=O)C1=C2SC(C)C(=O)N2C(N)=C(C#N)C1c1cc(OC)c(OC)c(OC)c1 (stereo not given)	-4.7	30.9*	-5.7	1.8	-7.8	0.1	5.8
CCOC(=O)CC[C@@H]1CC[C@]2(CCCN(S(=O)(=O)C3CCCCC3)C2)O1	·	-0.5	·	·	·	·	·
Cc1cc2c(nc1C)CCCN2S(=O)(=O)c1ccccc1	·	0.6	·	·	·	·	·
Cc1cc(-c2n[nH]c(=S)n2N=Cc2cccc(OCc3ccccc3)c2)n[nH]1	·	7.0	·	·	·	·	·
Brc1ccc(C2NCCS2)cc1 (stereo not given)	1.0	31.8*	-6.7	-18.1	-4.5	-6.5	7.1
Nc1[nH]c(C(=O)c2ccc(Br)cc2)c(-c2ccccn2)c1C(=O)NCCc1c[nH]c2ccccc12	·	2.3	·	·	·	·	·
O=C(NNC(=S)NC(=O)c1ccc(Br)cc1)c1cccc([N+](=O)[O-])c1	0.9	-5.2	3.3	-0.5	·	-9.5	·
c1ccc(CN2CCC3(CC2)Nc2ccccc2S3)cc1	-9.0	54.4*	6.1	-17.8	·	3.4	-3.4
O=C(CC(SCCO)c1ccc2c(c1)OCO2)c1cccs1 (stereo not given)	7.2	29.9*	8.8	8.3	7.9	9.3	31.8*
CC(=O)Nc1ccc2cc3ccc(NC(C)=O)cc3nc2c1	-3.0	37.0*	1.1	-14.4	·	2.5	21.8*
CN(C)S(=O)(=O)c1cccc(N=C2NN=C(c3ccccc3)CS2)c1	·	54.4*	·	·	-7.6	·	39.1*
CCC(O)(c1ccc(NC(=O)OC(C)(C)C)cc1)c1cc(OC)cc(OC)c1 (stereo not given)	·	2.5	·	·	·	·	·
CCOC(=O)C1(CCOc2ccccc2)CCN(Cc2ccc(NC(C)=O)cc2)CC1	0.6	-2.6	0.8	2.8	3.6	-2.3	·
CC1(C(=O)O)CCCN1C(=O)c1ccc(Cl)cc1Cl (stereo not given)	·	4.2	8.0	-5.4	·	-1.9	·
CC(=O)Nc1ccccc1C	-7.7	1.2	-2.6	-9.1	·	-15.6	·
O=C(CCl)N1c2ccccc2Oc2ccc3ccccc3c21	-2.4	60.3*	-12.6	-5.7	·	5.9	40.2*
